D2 ag-1: activates the human D2 dopamine receptor; P14416; DiscoveRx PathHunter D2 beta-arrestin, luminescence, 90 min; 100% = 57 uM dopamine signal; activation, % (concentration not given with the values); 0.084% of 360,000 active; AID 624465; in the data active = activation above about 40%
Target sequence (P14416 whole entry, looked up): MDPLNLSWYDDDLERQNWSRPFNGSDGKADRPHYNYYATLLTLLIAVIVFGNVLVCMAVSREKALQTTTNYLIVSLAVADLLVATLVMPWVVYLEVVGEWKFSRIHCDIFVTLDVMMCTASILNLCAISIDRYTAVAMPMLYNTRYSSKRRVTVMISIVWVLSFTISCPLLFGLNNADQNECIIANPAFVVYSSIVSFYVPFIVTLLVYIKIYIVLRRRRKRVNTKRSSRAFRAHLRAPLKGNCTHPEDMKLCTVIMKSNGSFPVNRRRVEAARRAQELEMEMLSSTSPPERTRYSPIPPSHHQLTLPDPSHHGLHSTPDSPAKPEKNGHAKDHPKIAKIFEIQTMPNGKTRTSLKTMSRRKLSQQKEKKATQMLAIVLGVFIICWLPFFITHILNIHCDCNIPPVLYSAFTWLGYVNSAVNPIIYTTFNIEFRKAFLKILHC
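Agonist mode: compounds alone added to overnight-plated D2 PathHunter cells for 90 min at 37 C, with 57 uM final dopamine (EC100) defining full response. Beta-arrestin recruitment detected by chemiluminescent reagent, read after 1 h at ambient temperature.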
D2 antag: antagonizes the human D2 dopamine receptor. 2% of 340,000 active. P14416. HEK293 TREx D2 cells, calcium flux, dopamine EC80. inhibition, % at 10 µM; in the data active = inhibition above about 30%; inactive = below that, where a call was filed; also: 0% is about no effect
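Tetracycline-induced HEK293 T-REx cells expressing D2 force-coupled to calcium signalling were dye-loaded, exposed to compound for 180 s, then challenged with an EC80 of dopamine; calcium flux was followed kinetically for a further 180 s.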
D2 PAM-1: potentiates the human D2 dopamine receptor allosterically. P14416. DiscoveRx D2 beta-arrestin cells, luminescence, 90 min; 100% = 57 uM dopamine signal. potentiation, % (test concentration not listed). 0.23% of 360,000 active; in the data active = potentiation above about 50%
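D2 cells co-treated with compound plus 50 nM dopamine (EC20) for 90 min at 37 deg C to detect potentiation. Beta-arrestin recruitment was read as enzyme-fragment luminescence after 1 h at ambient temperature. Full response was set by 57 uM dopamine.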
D2 PAM-2: positive allosteric modulators of human D2 dopamine receptor; P14416; HEK293 T-REx D2, calcium flux, EC20 dopamine potentiation; potentiation, % at 10 µM; 0.34% of 340,000 active;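 active = potentiation over 3 SD above the plate norm, cut at about 30% in these data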; also: 0% is about no effect
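Cells plated with tetracycline inducer and held overnight at 30 C; calcium dye loaded 30–90 min at room temperature; baseline taken, compound added and read 180 s; EC20 dopamine then added and read 180 s.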
D2 ag-2: D2 dopamine receptor (human) agonism; P14416; HEK293 T-REx D2 cells, calcium flux agonist mode; activation, % at 2 µM; 0.53% of 340,000 active;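 active = activation over 3 SD above normal in the single-dose calcium agonist read, cut at about 30% in these data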; also: 0% is about no effect
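Agonism is scored from calcium flux in a force-coupled, inducible HEK293 cell line expressing D2, read kinetically for 180 s after compound addition against dopamine controls.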
An asterisk follows results filed as active; u = inconclusive; x = not tested or not shown. In the library only some 2.4% were active in any assay of this set; here they are far more common.

SMILES	D2 ag-1	D2 antag	D2 PAM-1	D2 PAM-2	D2 ag-2
Cc1cc(/C=C2\NC(=S)N(C)C2=O)ccc1N1CCCC1	5	42*	-5	-2	69*
COc1cccc(/C=N/NC(=O)CNC(=O)c2ccncc2)c1O	8	-5	-1	65*	1
CCCN(CC(=O)Nc1ccccc1C)C(=O)c1ccc(C(=O)c2ccccc2)cc1	-2	43*	-22	-2	2
CCCN1CCN(CCCNC(=O)c2ccc3c(c2)sc2nc(-c4ccc(C)cc4)cn23)CC1	x	x	x	-8	1
COc1ccc2c(Sc3ccccc3)c(C(=O)N3CCC(C)CC3)[nH]c2c1	x	x	x	-7	0
Clc1cccc(N2CCN(c3nc4ccccc4c4nc(-c5ccccc5)nn34)CC2)c1	x	x	x	-8	x
CC(Oc1coc(CN2CCN(C(=O)c3ccco3)CC2)cc1=O)c1ccccc1 (configuration not stated)	4	-3	-22	-3	31*
Cc1cc(NC(=O)CS(=O)(=O)c2ccc(F)cc2)no1	-3	-10	-19	7	-1
CC1CCCN(CCCNC(=O)C2CCCN(c3ncnc4c3nc3n4CCCCC3)C2)C1 (configuration not stated)	-2	-3	-17	-2	0
NC(=O)CC(NC(=O)c1ccccc1)c1ccc(NCC2CC2)c([N+](=O)[O-])c1 (configuration not stated)	-6	7	-9	-1	0
O=C(NCCc1ccccc1)c1cnc2sc(N3CCCCC3)nn2c1=O	x	x	x	-1	0
O=[N+]([O-])c1ccc(S(=O)(=O)N2CCC3(CC2)OCCN3S(=O)(=O)c2cccs2)cc1	14	10	72*	0	0
CCC(Cc1ccccc1)NC(=O)c1ccc2nc(N3CCC(C)CC3)sc2c1 (configuration not stated)	x	x	x	x	1
CCN1C(=O)c2ccccc2Sc2ccc(C(=O)NCCCN(CC(C)C)CC(C)C)cc21	-2	42*	-11	-11	1
O=c1c2nncn2c2cc(C(F)(F)F)ccc2n1CCNc1ncc(C(F)(F)F)cc1Cl	-5	-15	-2	-4	-2
CCOCc1nnc(NC(=O)c2ccc(OC)cc2)s1	2	33*	-5	-7	1
O=C(Nc1ccc(S(=O)(=O)N2CCCC2)cc1)c1ccc(CN2CCOCC2)cc1	-1	-6	-3	13	2
CCOC(=O)N1CCN(Cc2nc3cc(NC(=O)c4ccc([N+](=O)[O-])cc4)ccc3n2C(C)C)CC1	x	x	x	12	-2
CN1CCN(CC(O)COc2ccccc2)CC1 (configuration not stated)	-1	33*	-2	8	0
N#CCCn1cc(CNC2CCC(O)CC2)c2ccccc21 (configuration not stated)	-2	5	-2	30*	0
CCn1c2ccccc2c2cc(CN3CCN(Cc4ccc(Cl)cc4)CC3)ccc21	x	x	x	-6	0
COc1cc2cnc(-c3ccccc3)c(-c3cccc(C(F)(F)F)c3)c2cc1OC	u	-2	162*	1	-1
COc1ccc(S(=O)(=O)c2cn(C)c3cc(N4CCCCCC4)c(F)cc3c2=O)cc1	x	x	x	-3	-1
C=CCN(C(=O)CNC(=O)c1ccco1)C(C(=O)NC1CCCCC1)c1ccccc1F (configuration not stated)	-4	-7	-7	38*	0
COC1=C/C(=C/c2c(O)c(C#N)c3ccccn23)C=CC1=O	-2	33*	-7	-3	2
SMILES	D2 ag-1	D2 antag	D2 PAM-1	D2 PAM-2	D2 ag-2
Cc1cc(C)cc(-c2nnc(SCC(=O)Nc3cc(C)on3)o2)c1	0	36*	-11	8	0
O=C(NCC1CCCO1)c1c[nH]c2ccc(S(=O)(=O)Nc3cccc(C(F)(F)F)c3)cc2c1=O (configuration not stated)	x	x	x	-19	0
Cc1cs/c(=N\N=C\c2ccccc2)n1Cc1ccco1	-1	1	2	-4	1
CCOCC(=O)Nc1ccc(OCc2ccccc2)cc1	-7	1	-1	1	0
CCOC(=O)C1CCN(C(=O)Cn2nc(C)n3c(cc4c(OC)cccc43)c2=O)CC1	x	x	x	-16	x
COc1ccc2nc(SCC(C)=O)c(C#N)cc2c1	-1	-3	-2	7	14
CC(=O)Nc1ccc(NC(=O)CSc2ncnn2-c2ccccc2)cc1	-2	15	5	31*	0
